Records with an inconclusive call do not appear. The source made the active and inactive calls. Unless noted, calls come from the whole dose curve.
What was measured:
[1] = Nuclear factor erythroid 2-related factor 2/antioxidant responsive element (Nrf2/ARE) small molecule agonists: qHTS cell viability counter screen in human keratinocytes (AID 1919968; active = well fitted curve in the direction sought with a large enough effect in the repeat runs; an effect the other way counts as inactive or inconclusive; note: nearly all actives have a fitted effect of over 55% in size)
Method in brief: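 KeratinoSens HaCaT cells, 1,500/well, preincubated 5 h, then exposed to compounds in DMSO for 23 h at 37 C/5% CO2. Viability read as CellTiter-Fluor fluorescence after 1 h, in the same wells as the ARE-luciferase read.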

[2] = Nuclear factor erythroid 2-related factor 2/antioxidant responsive element (Nrf2/ARE) small molecule agonists: luciferase reporter gene qHTS assay in human keratinocytes (AID 1919969); note: nearly all actives have a fitted effect of over 35% in size
[3] = target: Gonadotropin-releasing hormone receptor (Homo sapiens) (UniProt P30968); assay: Human gonadotropin-releasing hormone receptor (GnRHR) small molecule agonists, calcium flux assay in GnRHR-HEK293 cells (AID 1920063); note: nearly all actives have a fitted effect of over 35% in size
Method in brief: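 HEK293 cells stably expressing human GnRHR were dye-loaded for 1 h at 37 C. Compound was added in agonist mode and fluorescence (Ex/Em 480/540) recorded kinetically for 3 min. Fifteen concentrations, triplicates.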

[4] = target: KiSS-1 receptor (Homo sapiens) (UniProt Q969F8); assay: Human kisspeptin (KISS1R) small molecule agonists, calcium flux assay in KISS1R-HEK293 cells (AID 1920064; active = well fitted curve in the direction sought with a large enough effect in the repeat runs; an effect the other way counts as inactive or inconclusive)
Method in brief: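 HEK293 cells stably expressing human KISS1R were loaded with calcium dye for 1 h at 37 C, then given compound; fluorescence (Ex/Em 480/540) was read kinetically for 3 min. Fifteen concentrations, triplicate.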

[5] = G protein-coupled receptor (GPCR) small molecule agonists, calcium flux assay: HEK293 wild type cell line counter screen (AID 1920065)
Method in brief: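 Wild-type HEK293 cells plated 18 h, loaded with calcium dye 1 h at 37 C, then compounds added in agonist mode (ATP as positive control). Kinetic fluorescence Ex/Em 480/540 recorded 3 min at 1 sec intervals; 15 concentrations, triplicate.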

[6] = p53 small molecule agonists, cell-based qHTS assay with human liver microsomes (AID 1963577)
Method in brief: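 Cells carrying a p53-responsive bla reporter were rested 5 h (37 C, 5% CO2) before compound transfer. Human liver microsomes plus NADPH, 0.5 mg/mL final apiece, supplied metabolism during the 16 h 37 C exposure.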

[7] = p53 small molecule agonists, cell-based qHTS assay with rat liver microsomes (AID 1963578)
Method in brief: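 Fluorescence from a beta-lactamase reporter under a p53 response element was measured after cells had been incubated 16 h at 37 C with test compound and rat liver microsomes plus NADPH (0.5 mg/mL final each).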

[8] = p53 small molecule agonists, cell-based qHTS assay with human liver microsomes: qHTS cell viability counter screen (AID 1963579); note: nearly all actives have a fitted effect of over 45% in size
Method in brief: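 Seed p53RE-bla cells at 4,000 per well; incubate 5 h at 37 C; add compound, human liver microsomes and NADPH; incubate 16 h at 37 C; add CellTiter-Glo; after 30 min at room temperature, read luminescence.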

[9] = p53 small molecule agonists, cell-based qHTS assay with rat liver microsomes: qHTS cell viability counter screen (AID 1963580); note: nearly all actives have a fitted effect of over 45% in size
Method in brief: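 HCT-116 p53RE-bla, 4,000 cells/well, 5 h pre-incubation; cpd + rat liver microsomes 0.5 mg/mL + NADPH 0.5 mg/mL (final); 16 h, 37 C; CellTiter-Glo, 30 min RT; luminescence.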

[10] = p53 small molecule agonists, cell-based qHTS assay: qHTS cell viability counter screen (AID 1963581); note: nearly all actives have a fitted effect of over 45% in size
Method in brief: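 p53RE-bla HCT-116 cells, compounds added 5 h after plating and incubated 16 h at 37 C. Cytotoxicity measured in the same wells as intracellular ATP by CellTiter-Glo luminescence after 30 min at room temperature.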

[11] = p53 small molecule agonists, cell-based qHTS assay (AID 1963582; active = well fitted activation curve with a large enough effect in the signal ratio in the repeat runs, not every such curve was filed as active; the % refers to the signal ratio)
Method in brief: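 p53RE-bla reporter cells, compounds added in DMSO after 5 h plating, incubated 16 h at 37 C. Beta-lactamase read via 2 h room-temperature LiveBLAzer B/G FRET substrate, fluorescence intensity.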

[12] = target: 5-hydroxytryptamine receptor 2A (Homo sapiens) (UniProt P28223); assay: 5-hydroxytryptamine receptor 2A (HTR2A) small molecule antagonists, cell-based qHTS assay (AID 1963586); note: nearly all actives have a fitted effect of over 45% in size
Method in brief: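 Antagonist-mode intracellular calcium assay: DOI (4 nM) added after 5 min compound pre-incubation at room temperature to dye-loaded HTR2A-CHO cells. Fluorescence followed for 3 min, sampled every second.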

[13] = target: 5-hydroxytryptamine receptor 2A (Homo sapiens) (UniProt P28223); assay: 5-hydroxytryptamine receptor 2A (HTR2A) small molecule agonists, cell-based qHTS assay (AID 1963587); note: nearly all actives have a fitted effect of over 30% in size
Method in brief: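 Kinetic calcium-flux fluorescence (2 min, 1 sec intervals) after compound addition in agonist mode. HTR2A-CHO cells were cultured 18 h, then dye-loaded 1 h at 37 C.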

[14] = target: Muscarinic acetylcholine receptor M1 (Homo sapiens) (UniProt P11229); assay: Cholinergic receptor muscarinic 1 (CHRM1) small molecule antagonists, cell-based qHTS assay (AID 1963588); note: nearly all actives have a fitted effect of over 40% in size
Method in brief: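 CHRM1-CHO calcium-flux assay, antagonist mode. Cells were seeded 18 h, dye-loaded 1 h at 37 C and given compound for 5 min at RT, then acetylcholine was added at 50nM. FDSS fluorescence was read 3 min; 15 concentrations, three runs.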

[15] = target: Muscarinic acetylcholine receptor M1 (Homo sapiens) (UniProt P11229); assay: Cholinergic receptor muscarinic 1 (CHRM1) small molecule agonists, cell-based qHTS assay (AID 1963589); note: nearly all actives have a fitted effect of over 35% in size
Method in brief: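 CHO cells stably expressing human CHRM1 were loaded with calcium dye for 1 h at 37 C, then compound was added in agonist mode. Intracellular calcium fluorescence was followed kinetically at 1 s intervals. Fifteen concentrations were tested in three independent runs.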

[16] = cAMP Responsive Elements (CRE) small molecule agonists, cell-based qHTS assay (AID 1963590)
Method in brief: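 CRE-bla HEK 293T cells, 2,000/well in DMEM with 10% dialyzed FBS and 25 mM HEPES, pre-incubated 18 h at 37 C, then exposed to compound 3 h at 37 C. Beta-lactamase reporter read with LiveBLAzer B/G FRET substrate after 2 h at room temperature.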

[17] = cAMP Responsive Elements (CRE) small molecule antagonists, cell-based qHTS assay (AID 1963591; active = well fitted inhibition curve with a large enough effect in the signal ratio in the repeat runs, not every such curve was filed as active; the % refers to the signal ratio)
Method in brief: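 CRE-bla HEK293T cells plated 18 h, then given compound plus NKH477 at 0.25 uM final for 3 h at 37C. Beta-lactamase reporter read with LiveBLAzer B/G FRET substrate after 2 h at room temperature.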

[18] = target: Beta-2 adrenergic receptor (Homo sapiens) (UniProt P07550); assay: Adrenergic beta2 receptor (ADRB2) small molecule antagonists, cell-based qHTS assay (AID 1963592); note: series mostly up to about 92 µM; nearly all actives have a fitted effect of over 50% in size
Method in brief: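 Cells (CHO, stable ADRB2 overexpression) incubated 18-20hr at 37C; compounds added from DMSO; agonist mix (1nM isoproterenol, 100uM IBMX, 25uM Ro-20-1724) added; 0.5hr RT; d2-cAMP and anti-cAMP-cryptate added; 1hr RT; 665/615 nm read.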

[19] = target: D(2) dopamine receptor (Homo sapiens) (UniProt P14416); assay: Dopamine D2 receptor (DRD2) small molecule agonists, cell-based qHTS assay (AID 1963594); note: nearly all actives have a fitted effect of over 35% in size
Method in brief: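 cAMP accumulation in DRD2-HEK293 cells measured by HTRF after 1 h detection; compounds added 10 min before NKH477 (200nM […]) forskolin-analogue stimulation, 30 min at room temperature, with Ro20-1724 present at 0.1 mM final.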

[20] = target: D(2) dopamine receptor (Homo sapiens) (UniProt P14416); assay: Dopamine D2 receptor (DRD2) small molecule antagonists, cell-based qHTS assay (AID 1963595; active = well fitted inhibition curve with a large enough effect in the signal ratio in the repeat runs, with a control signal flat; the % refers to the signal ratio)
Method in brief: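 In this cell-based antagonist screen, compounds act for 10 min at room temperature before a 30 min challenge with 12 nM quinpirole and 200 nM NKH477. cAMP is quantified by HTRF competition in DRD2-HEK293 cells containing 0.1 mM Ro20-1724.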

Measured: Potency

D(2) dopamine receptor (Homo sapiens), sequence (P14416 whole entry, looked up): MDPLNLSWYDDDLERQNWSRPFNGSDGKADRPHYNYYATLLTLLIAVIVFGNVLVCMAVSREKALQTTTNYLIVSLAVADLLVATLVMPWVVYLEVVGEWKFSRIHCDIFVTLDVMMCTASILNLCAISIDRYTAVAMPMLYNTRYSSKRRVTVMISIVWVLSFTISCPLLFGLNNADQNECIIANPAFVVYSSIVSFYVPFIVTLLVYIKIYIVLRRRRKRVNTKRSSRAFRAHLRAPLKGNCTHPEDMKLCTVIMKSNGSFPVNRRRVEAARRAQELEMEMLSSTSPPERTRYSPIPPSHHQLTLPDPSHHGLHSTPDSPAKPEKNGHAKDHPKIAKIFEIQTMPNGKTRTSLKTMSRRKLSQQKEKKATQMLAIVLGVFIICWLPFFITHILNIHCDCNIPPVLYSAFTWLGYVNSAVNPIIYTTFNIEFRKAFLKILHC
Beta-2 adrenergic receptor (Homo sapiens), sequence (P07550 whole entry, looked up): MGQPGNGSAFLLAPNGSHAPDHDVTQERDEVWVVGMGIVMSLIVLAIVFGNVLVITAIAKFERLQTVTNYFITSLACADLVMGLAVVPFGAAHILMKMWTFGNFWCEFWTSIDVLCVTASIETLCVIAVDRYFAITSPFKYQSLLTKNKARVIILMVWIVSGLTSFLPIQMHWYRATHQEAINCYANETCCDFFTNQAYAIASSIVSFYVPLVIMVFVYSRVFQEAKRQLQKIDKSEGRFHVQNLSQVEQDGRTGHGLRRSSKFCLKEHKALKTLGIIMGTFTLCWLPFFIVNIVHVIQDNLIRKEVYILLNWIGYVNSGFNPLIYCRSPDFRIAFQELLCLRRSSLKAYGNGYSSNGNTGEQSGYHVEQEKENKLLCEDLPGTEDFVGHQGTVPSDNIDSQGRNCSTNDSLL
Muscarinic acetylcholine receptor M1 (Homo sapiens), sequence (P11229 whole entry, looked up): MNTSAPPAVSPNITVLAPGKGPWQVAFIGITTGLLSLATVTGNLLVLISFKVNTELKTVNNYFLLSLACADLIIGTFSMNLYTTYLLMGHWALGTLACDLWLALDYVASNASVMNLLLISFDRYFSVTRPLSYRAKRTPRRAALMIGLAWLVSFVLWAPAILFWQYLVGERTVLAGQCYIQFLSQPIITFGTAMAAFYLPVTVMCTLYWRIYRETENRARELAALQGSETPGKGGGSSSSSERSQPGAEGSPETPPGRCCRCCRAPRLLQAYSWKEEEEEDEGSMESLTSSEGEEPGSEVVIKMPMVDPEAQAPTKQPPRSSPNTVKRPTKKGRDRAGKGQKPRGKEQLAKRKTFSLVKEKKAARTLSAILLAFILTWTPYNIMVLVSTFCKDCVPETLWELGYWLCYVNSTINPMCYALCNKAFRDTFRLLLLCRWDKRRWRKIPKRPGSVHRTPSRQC
KiSS-1 receptor (Homo sapiens), sequence (Q969F8 whole entry, looked up): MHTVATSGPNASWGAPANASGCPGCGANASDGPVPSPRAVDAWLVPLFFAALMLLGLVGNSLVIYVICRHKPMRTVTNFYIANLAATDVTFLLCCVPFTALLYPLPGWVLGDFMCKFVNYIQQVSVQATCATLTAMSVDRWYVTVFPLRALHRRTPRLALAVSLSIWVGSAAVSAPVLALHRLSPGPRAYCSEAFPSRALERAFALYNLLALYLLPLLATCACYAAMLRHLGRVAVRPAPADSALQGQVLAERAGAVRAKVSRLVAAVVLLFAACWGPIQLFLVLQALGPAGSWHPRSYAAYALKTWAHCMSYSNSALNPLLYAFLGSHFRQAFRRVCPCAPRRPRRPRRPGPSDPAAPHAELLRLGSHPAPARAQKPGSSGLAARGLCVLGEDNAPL
Gonadotropin-releasing hormone receptor (Homo sapiens), sequence (P30968 whole entry, looked up): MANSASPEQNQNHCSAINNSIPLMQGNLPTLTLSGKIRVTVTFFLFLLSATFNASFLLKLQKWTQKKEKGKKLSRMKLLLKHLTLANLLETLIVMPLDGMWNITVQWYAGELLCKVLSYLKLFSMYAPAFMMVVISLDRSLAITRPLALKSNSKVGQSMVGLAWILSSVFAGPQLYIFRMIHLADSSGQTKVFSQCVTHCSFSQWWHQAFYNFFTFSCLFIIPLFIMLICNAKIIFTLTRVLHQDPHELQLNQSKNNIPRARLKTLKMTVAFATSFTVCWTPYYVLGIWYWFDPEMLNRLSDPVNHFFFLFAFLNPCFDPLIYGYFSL
5-hydroxytryptamine receptor 2A (Homo sapiens), sequence (P28223 whole entry, looked up): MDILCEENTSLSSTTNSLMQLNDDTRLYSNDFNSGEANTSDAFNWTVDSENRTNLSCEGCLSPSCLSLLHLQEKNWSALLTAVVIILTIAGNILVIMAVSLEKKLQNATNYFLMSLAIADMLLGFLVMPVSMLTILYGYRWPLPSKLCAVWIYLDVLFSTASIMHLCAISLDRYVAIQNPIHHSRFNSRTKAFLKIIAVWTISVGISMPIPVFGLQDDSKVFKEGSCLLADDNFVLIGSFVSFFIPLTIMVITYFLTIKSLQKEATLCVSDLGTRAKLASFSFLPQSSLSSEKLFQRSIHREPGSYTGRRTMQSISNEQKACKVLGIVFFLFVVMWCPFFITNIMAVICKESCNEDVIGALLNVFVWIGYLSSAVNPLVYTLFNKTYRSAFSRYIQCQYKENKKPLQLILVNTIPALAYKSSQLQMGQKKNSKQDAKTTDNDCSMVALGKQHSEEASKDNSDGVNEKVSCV

C1COCCN1
inactive: all assays above

Cc1ccc(C)c(O)c1C
inactive: all assays above

C=C(C)CC(C)(C)C
inactive: all assays above

CSc1ccc(Cl)cc1
inactive: all assays above

CC(=O)[C@H]1CC[C@H]2[C@@H]3CC=C4C[C@@H](O)CC[C@]4(C)[C@H]3CC[C@]12C
inactive: all assays above

CC(=O)CC(=O)N(C)C
inactive: all assays above

Cc1cccc2ccccc12
inactive: all assays above

NCCS(=O)(=O)O
inactive: all assays above

COc1ccc(OC)cc1
inactive: all assays above

Cc1ccc([N+](=O)[O-])cc1N
inactive: all assays above

CCCN(CCC)C(=O)SCC
inactive: all assays above

CCCCCCCCCC
inactive: all assays above

C/C=C/c1ccc(OCC)c(O)c1
inactive: all assays above

Cc1ccc(S(=O)(=O)O)cc1C
inactive: all assays above

CCCCNS(=O)(=O)c1ccccc1
inactive: all assays above

— PubChem BioAssay (Tox21)
